Most compounds without a hit are left out; they make up all but 4% or so of the library.
D1 PAM – human D1 dopamine receptor positive modulation; P21728; HEK293 TREx D1 cells, calcium flux, dopamine EC20 potentiation; actives 0.036% (n = 360,000); AID 504651; potentiation, % at 10 µM; in the data active = potentiation above about 30%; note: 0% is about no effect
Target sequence (P21728 whole entry, looked up): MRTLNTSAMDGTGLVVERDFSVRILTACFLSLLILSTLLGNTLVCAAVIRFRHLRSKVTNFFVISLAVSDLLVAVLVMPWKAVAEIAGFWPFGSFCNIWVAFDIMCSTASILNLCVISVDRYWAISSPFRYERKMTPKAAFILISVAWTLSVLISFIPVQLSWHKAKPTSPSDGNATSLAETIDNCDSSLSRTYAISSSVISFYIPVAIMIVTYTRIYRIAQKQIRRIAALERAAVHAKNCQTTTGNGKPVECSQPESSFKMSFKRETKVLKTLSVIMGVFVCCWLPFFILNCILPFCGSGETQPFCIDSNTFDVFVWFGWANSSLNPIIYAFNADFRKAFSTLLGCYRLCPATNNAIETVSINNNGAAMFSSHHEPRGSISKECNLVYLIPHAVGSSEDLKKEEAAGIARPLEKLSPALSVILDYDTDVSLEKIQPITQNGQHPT
D1 antag – antagonists of human D1 dopamine receptor. P21728. HEK293 TREx D1 cells, calcium flux, dopamine EC80; stronger effect = lower value. activity change, negative = inhibition, % at 10 µM. actives 3.2% (n = 360,000); in the data active = activity change below about -30%; note: % is set by controls: 0 for no effect and ±100 for the full control effect
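Allosteric or orthosteric antagonism assessed as attenuation of the calcium response to EC80 dopamine, added 180 s after compound, in induced HEK293 Trex D1 cells loaded with no-wash calcium dye.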
D1 agonist – activates the human D1 dopamine receptor | HEK293 T-REx D1 cells, calcium flux, agonist mode | activation, % at 2 µM | actives 1% (n = 360,000) | P21728 | AID 504660; note: 0% is about no effect
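Tetracycline-induced HEK293 TREx D1 cells, force-coupled to calcium signalling, were dye-loaded with a no-wash calcium kit. Compound was pin-added after a 10 s baseline. Fluorescence was read kinetically at 1 cycle/s for 180 s, with calcium rises flagged as agonism.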
TRHR enhancer – allosterically enhances the human TRH receptor | AID 493056 | actives 0.66% (n = 360,000) | P34981 | TRHR cells, fluo-8 calcium fluorescence, EC20 TRH enhancement | enhancement, % at 2 µM; in the data active = enhancement above about 30%; note: 0% is about no effect
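TRHR-expressing cells loaded with fluo-8 calcium dye were read kinetically (ex 480/em 530) during compound addition, then stimulated with an EC20 of TRH (10 nM final). Enhancement of the Gq-mediated intracellular calcium response was scored.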
TRHR ag – agonists of human TRH receptor; P34981; TRHR cells, calcium flux fluo-8, FDSS agonist mode; activation, % at 2 µM; actives 0.18% (n = 360,000); AID 493084; note: 0% is about no effect
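Agonist-mode FDSS calcium read (Ex 480/Em 530, 1 s cycles) in 1536-well TRHR cells with fluo-8 dye, after 10-cycle baseline and 23 nL compound addition; TRH at EC20 (10 nM final) added afterwards for the enhancer phase.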
GRP78 ERSR act – inducers of ER stress response in human glioma cells; Potency, µM, for inactives: at the top dose activation, actives largely listed as activators; actives 0.02% (n = 420,000); AID 602332; U87-MG GRP78 promoter luciferase reporter, 16 h; active = well fitted activation curve with a large enough effect; note: potency is the fitted concentration of half-maximal effect; series mostly up to about 76 µM; % of control where 0% means no effect; nearly all actives have a fitted effect of over 35% in size
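ERSR induction read as luciferase luminescence (Bright-Glo, 10 min at room temperature) in stably transfected human U87-MG glioma cells exposed to compounds for 16 h, using GRP78 as sensor.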
Active calls of the source: *; . = no result shown. Cut-off read from the data, not from the text of the source, unless noted: active = activation above about 30%; inactive = the rest.

SMILES | D1 PAM | D1 antag | D1 agonist | TRHR enhancer | TRHR ag | GRP78 ERSR act
CC(=O)Nc1cc(C(=O)N2CCC3(CC2)OCCO3)ccc1S(=O)(=O)c1ccc(Cl)cc1 | -3 | -87* | 2 | 5 | 0 | -3%
COC(=O)C(O)(c1ccc(NC(=S)NC(=O)c2ccc(Cl)cc2Cl)cc1)C(F)(F)F (stereo not given) | -8 | -32* | 31* | 3 | 3 | 1%
CCCCCC(O)C1C(=O)OC(C)C(O)\C=C/C=C\C=C/C=C\C=C(\C)C(O)C(O)C(O)CC(O)CC(O)CC(O)CC(O)CC1O (stereo not given) | . | . | . | . | . | -2%
CCc1cc(OC)c(CC(C)N)cc1OC (stereo not given) | . | . | . | . | . | -3%
CCN(CC)c1ccc(C=C2C(=O)N(C)C(=S)N(C)C2=O)o1 | 0 | -10 | 50* | 1 | 0 | 0%
O=c1[nH]c(=O)n(Cc2ccc(F)cc2)c(O)c1C=NCCN1CCCCC1 | 1 | -4 | 3 | 12 | 0 | 2%
C[C@H]1OC[C@@H](C[N+](C)(C)C)O1 | -3 | 19 | 47* | -2 | 41* | -2%
CCOC(=O)C(O)(c1ccc(NC(=S)NC(=O)c2ccc(Cl)cc2Cl)cc1)C(F)(F)F (stereo not given) | -10 | -3 | 44* | -2 | 5 | 7%
CC(Cc1ccccc1)NC(=O)/C=C/c1ccc(Cl)cc1 (stereo not given) | -9 | -32* | 1 | -9 | -1 | 5%
COc1ccc(Cn2c(O)c(C=NCCN3CCOCC3)c(=O)[nH]c2=O)cc1 | -4 | -37* | 1 | -1 | 0 | -3%
CC1(C)C(O)CC(O)[C@]2(C)C1CC(=O)[C@]1(C)C2CC[C@@]2(C)C(c3ccoc3)OC(=O)C3OC321 (stereo not given in full) | . | . | . | . | . | -3%
CCOc1cc(C2NCc3ccccc3-n3cccc32)ccc1OC (stereo not given) | -3 | 3 | 12 | 4 | 2 | -5%
COCCNCCOc1ccc(C(C)(C)c2ccccc2)cc1 | 3 | 9 | 38* | 0 | 2 | -1%
Brc1ccc2c(c1)C(OC1CN3CCC1CC3)c1ccccc1CS2 (stereo not given) | -9 | -36* | 28 | 1 | 0 | -12%
Cc1ccc(/C=C2\C(=O)NC(=S)N(c3ccc(F)cc3)C2=O)o1 | 5 | -15 | 9 | 13 | 2 | 0%
CCc1ccc(-n2nc(C)c3c2NC(=O)CSC3c2ccc(OC)cc2OC)cc1 (stereo not given) | -5 | 0 | 1 | -24 | 0 | .
COc1cc(=O)n2c(c1C(=O)N(C)Cc1nonc1C)CCN(C(=O)C1C(C)(C)C1(C)C)CC2 | . | . | . | . | . | -3%
CCCCC(C#N)(Cn1cncn1)c1ccc(Cl)cc1 (stereo not given) | . | . | . | . | . | -6%
Oc1cc2c(cc1O)[C@H]1c3ccccc3CN[C@@H]1CC2 | -3 | -87* | 67* | 1 | 0 | -8%
CC1(C)CC(CCNCc2ccc3c(c2)OCO3)(Cc2ccccc2)CCO1 (stereo not given) | -2 | -2 | 61* | -2 | 4 | -1%
COc1ccc2[nH]c(C)c(CCNCc3cccnc3)c2c1 | 3 | 3 | 34* | 5 | 29 | -2%
CCn1c(O)c(C=Nc2ccc(N3CCOCC3)c(Br)c2)c(=O)n(CC)c1=S | -1 | -4 | 2 | -2 | 1 | -6%
CCC(=NCCOc1ccc(Cl)cc1)c1c(O)n(C)c(=O)n(C)c1=O | -9 | -42* | 8 | -2 | 1 | -2%
CC(C)(O)[C@@H]1C2OC(=O)[C@@H]1[C@]1(O)C[C@H]3O[C@]34C(=O)O[C@H]2[C@]14C (tested in a mixture with another compound) | . | . | . | . | . | -3%
COc1ccc(OCC(=O)N2CCN(Cc3ccc4c(c3)OCO4)CC2)cc1 | -2 | -16 | 1 | -4 | 0 | -1%
COP(=O)(OC)[C@@H](O)C(Cl)(Cl)Cl | . | . | . | . | . | -3%

Source: PubChem (National Center for Advancing Translational Sciences (NCATS))
